Screens: PubChem BioAssay, National Center for Advancing Translational Sciences (NCATS)
Rows were chosen to be rich in hits. Some 7.4% of all compounds tested hit in one or more screens of this group.
FLuc modulator – counter-screen for miR-21 project: firefly luciferase inhibitors or activators; Potency, µM (doses to about 57.5 µM), without a hit: top-dose activity change, negative = inhibition, actives largely listed as inhibitors; P08659; purified FLuc, Km substrates, luminescence inhibition; 360,000 tested, 6.9% active; AID 588342;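 also: plate controls were vehicle for no effect and reference inhibitor for full effect; nearly all actives have a fitted effect of over 55% in size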
Target sequence (P08659 whole entry, looked up): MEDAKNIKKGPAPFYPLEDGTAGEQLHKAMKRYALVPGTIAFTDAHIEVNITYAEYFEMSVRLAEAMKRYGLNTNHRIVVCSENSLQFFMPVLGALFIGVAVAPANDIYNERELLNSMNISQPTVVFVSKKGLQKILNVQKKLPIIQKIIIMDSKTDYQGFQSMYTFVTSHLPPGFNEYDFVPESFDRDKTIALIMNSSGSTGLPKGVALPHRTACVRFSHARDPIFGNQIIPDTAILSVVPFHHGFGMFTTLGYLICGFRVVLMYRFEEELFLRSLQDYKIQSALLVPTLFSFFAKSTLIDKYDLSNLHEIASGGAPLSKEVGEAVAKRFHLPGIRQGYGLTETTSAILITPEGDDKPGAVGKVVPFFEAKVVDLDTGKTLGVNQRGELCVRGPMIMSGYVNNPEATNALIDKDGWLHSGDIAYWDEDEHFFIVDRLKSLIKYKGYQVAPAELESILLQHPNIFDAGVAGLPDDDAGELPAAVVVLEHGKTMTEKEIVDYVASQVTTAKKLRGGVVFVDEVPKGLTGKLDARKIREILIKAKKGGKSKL
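Purified P. pyralis luciferase (10nM final) with 10uM D-luciferin and 10uM ATP (Km levels) in 50mM Tris acetate pH 7.5, 10mM Mg acetate, 0.01% Tween-20, 0.05% BSA; qHTS 6-point titration, ~60 µM downward; luminescence read.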
NPC1 promoter act – activators of NPC1 promoter. Huh7 NPC1 promoter luciferase reporter, 24 h. Potency, µM (top dose mostly 9.22 µM), for the others: at the top dose activation, most hits filed as activators. 320,000 tested, 2.4% active. AID 485313; also: % of control where 0% means no effect; nearly all actives have a fitted effect of over 60% in size
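Luminescence from an NPC1 promoter-driven luciferase reporter in stably transfected Huh7 cells was measured after 24 h compound treatment at 37 °C, followed by 10 min ambient incubation with luciferase detection reagent.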
ELG1 genotox – inducers of genotoxicity in HEK293T ELG1-luciferase cells | AID 504466 | HEK293T ELG1-luciferase reporter, luminescence, 16 h | Potency, µM (highest dose often 46 µM), without a hit: at the top dose activity change, positive = activation, most hits filed as activators | 330,000 tested, 1.3% active; also: % of control where 0% means no effect; nearly all actives have a fitted effect of over 60% in size
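After overnight (16 hr) compound treatment at 37 °C, ELG1-luciferase HEK293T cells were lysed with ONE-Glo; luminescence quantified 30 min later at room temperature.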
SMN2 splice enh – SMN2 splice variant enhancement. 210,000 tested, 2.8% active. HEK293 SMN2-luciferase splicing reporter, luminescence, 30-36 h. Potency, µM (titrated, usually from 46.1 µM), for the others: top-dose activity change, positive = activation, most hits filed as activators; also: % of control where 0% means no effect; nearly all actives have a fitted effect of over 55% in size
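qHTS luciferase splicing reporter: luminescence rises when SMN2 exon 7 is included in transfected HEK293 cells. Compound exposure lasted 30-36 h at 37C, with 4.5 mM final sodium butyrate as control, followed by a ONE-Glo read.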
Rab9 promoter act – Rab9 promoter activation; Huh7 Rab9 promoter-luciferase reporter, luminescence, 24 h; Potency, µM (doses to about 9.22 µM), for the others: at the highest dose activation, negative = inhibition, usual class: activators; 320,000 tested, 2.8% active; AID 485297; also: % of control where 0% means no effect; nearly all actives have a fitted effect of over 60% in size
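Huh7 cells stably carrying Rab9 promoter–luciferase reporter, plated 1500 cells/well, compound added after 2 h and incubated 24 h at 37 °C; luciferase luminescence then read after 10 min with detection reagent.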
* = called active by the depositor; ? = inconclusive; · = no result given; [ ] = dose if it differs, or a comment. Calls follow the shape of the dose curve; as a rule, active = well fitted curve in the direction sought with a large enough effect; inconclusive = small, poorly fitted or top-dose-only effect, or another doubt; inactive = no such curve, though single readings can be large; an effect the other way counts as inactive or inconclusive. Potency is read from the fitted curve at half-maximal effect.

SMILES	FLuc modulator	NPC1 promoter act	ELG1 genotox	SMN2 splice enh	Rab9 promoter act
Cc1cc(=O)n2[nH]c(-c3ccc(F)cc3)nc2n1	12µM*	18.9%	?	11.2%	3.5%
C/C=C1/C(=O)C[C@H]2[C@@H]3CCC4=CC(=O)CC[C@]4(C)[C@H]3CC[C@]12C	·	·	·	-40.4%	·
CCc1nnc(NC(=O)CSc2nc(-c3ccc(F)cc3)cc(-c3ccccc3)c2C#N)s1	?	-2.4%	5.5%	·	-1.1%
Cc1nnc(SCc2nc3ccccc3s2)n1-c1ccccc1	15.1µM*	18.9%	?	?	21.5%
COc1ccc(-c2cn(Cc3ccc4c(c3)C(=O)c3ccccc3C4=O)nn2)cc1	-1.6%	0.3%	12.1%	·	-2.8%
CC(=O)Nc1ccc(C2CC(c3ccc(Cl)cc3)=NN2c2ccccc2)cc1 (stereo unspecified)	16.9µM*	11.0%	8.1%	·	17.3%
CCOc1cccc(/C=N/NC(=O)c2cc(C3CC3)[nH]n2)c1O	12µM*	-43.0%	?	·	-37.2%
CCOC(=O)c1cn[nH]c1NC(=S)Nc1ccc(OC)cc1	0.19µM*	0.282µM*	?	·	0.316µM*
CCOc1ccc(C(=O)C(C)OC(=O)C2CCN(c3ccc(C(F)(F)F)cn3)CC2)cc1 (stereo unspecified)	-1.4%	-1.0%	18.3µM*	·	-0.8%
CCOC(=O)C1(Cc2cccc(OC)c2)CCCN(C(=O)c2cc(CC(C)C)[nH]n2)C1 (stereo unspecified)	21.3µM*	?	?	·	3.55µM*
CCCCN1C(=O)/C(=C2\SC(N3CCOCC3)=NC2=O)c2ccccc21	?	2µM*	-2.2%	·	2µM*
Cc1ccc(C(=O)/C=C/Nc2ccc(S(=O)(=O)Nc3cc(C)nc(C)n3)cc2)cc1	?	-0.7%	10.9%	·	-2.3%
O=C(Nc1ccccc1)c1ccc(-c2ccccc2)s1	1.69µM*	?	5.17µM*	2.3%	?
CC(C)=CCN1CCN(Cc2cnc(C)s2)CC1CCO (stereo unspecified)	6.75µM*	1.58µM*	?	·	0.794µM*
Cc1csc2nc(-c3cccc(NC(=O)c4c(F)cccc4F)c3)cn12	21.3µM*	·	·	·	·
CC(C)(C)NS(=O)(=O)c1cccc(S(=O)(=O)c2cccc(S(=O)(=O)NC(C)(C)C)c2)c1	5.36µM*	2.51µM*	?	14.1µM*	1.58µM*
CCCn1c(CCCNC(=O)c2ccccc2OC)nc2ccccc21	-6.7%	·	·	-7.4%	·
CCc1ccc(NC(=O)CN2C(=O)C3CCCN3c3ccc(S(=O)(=O)N(CC)CC)cc32)cc1 (stereo unspecified)	-15.0%	·	·	·	·
CCCn1c(CNc2ccc(Br)cc2)nc2ccccc21	16.9µM*	0.9%	-0.1%	-39.2%	28.2%
Cc1cc(N2CCN(C(=O)c3ccco3)CC2)n2ncnc2n1	-1.5%	-1.9%	3.4%	6.9%	0.9%
COc1ccc(OCC(=O)Nc2nc3ccccc3[nH]2)cc1	4.78µM*	?	20.6µM*	17.9%	?
COc1ccccc1NC(=O)Nc1ccc(-n2ccc(C(F)(F)F)n2)cc1	10.7µM*	?	-0.7%	·	2.82µM*
Cc1cc(-c2nnc(CCC(=O)NCc3cccc(C(F)(F)F)c3)o2)no1	-16.1%	8.6%	9.3%	·	7.1%
COCCCn1nnnc1SCC(=O)Nc1ccc2c(c1)OCCO2	-9.4%	-0.8%	3.2%	·	-1.3%
Cc1cc(C(=O)CCl)c(C)n1Cc1ccco1	?	-7.4%	-16.5%	11.2%	-11.7%
SMILES	FLuc modulator	NPC1 promoter act	ELG1 genotox	SMN2 splice enh	Rab9 promoter act
COc1ccccc1C(=O)n1nc(-c2ccccc2)nc1NCc1ccco1	1.8%	17.2%	13.2%	12.6µM*	1.5%
CCNC(=S)N/N=C/c1cn(Cc2ccc(F)cc2)c2ccccc12	5.3%	2.8%	-0.2%	-41.3%	-1.2%
CNc1nc(N)c(C(=O)Nc2cc(C)on2)s1	?	?	13.0%	14.1µM*	?
COc1cccc(CNC(=O)Nc2ccc3c(c2)N(C)C(=O)c2ccccc2S3)c1	-11.6%	·	·	·	·
Cc1ccc(Nc2nc(N)nc(CN3CCCCCC3)n2)c(C)c1	-0.2%	-0.5%	-0.7%	-6.7%	-3.9%
CS(=O)(=O)N1CCC2(CC1)CN(C(c1ccccc1)c1ccccc1)C2	·	·	·	1.8%	·
COc1cccc(CNC(=O)C(=O)NCC(c2ccc3c(c2)OCO3)N2CCOCC2)c1 (stereo unspecified)	0.4%	·	·	·	·
COc1ccc(N2CCN(C(=O)COc3ccccc3C#N)CC2)cc1	0.5%	·	·	-14.9%	·
O=C(Nc1ccccc1)c1cc2ccc3ccccc3c2s1	5.36µM*	?	?	·	?
Cc1ccc(S(=O)(=O)Oc2cc(S(=O)(=O)O)cc3cc(S(=O)(=O)O)cc(N)c23)cc1	·	·	·	2.4%[9.22 µM]	·
